High-throughput results as filed in PubChem.
This is a sample that favours compounds with a hit; in the whole collection about 8.9% have one here.
Htt clearance: compounds clearing mutant huntingtin protein. AID 853. inhibition, % at 1.5 µM. HeLa Exon1htt(103Q)mCFP, aggregate imaging; zero = plate's median compound well. 0.42% of 47,000 active;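 active = inhibition of aggregate fluorescence above about 70%, also judged a hit by eye on the cell image, limit read from the data, passing the limit was not always enough; inconclusive = no rule stated for this call; inactive = not judged a hit on image review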;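 also: cells exposed to compound for three days before fixation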
D1 mod: allosteric modulators of human D1 dopamine receptor | P21728 | HEK293 D1, CRE-luciferase, dopamine EC30 potentiation; actives deviate in either direction | B-score at 10 µM | 5.9% of 58,000 active | AID 641;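 active = luminescence count or its row- and column-corrected plate score outside the 99.7% band of the plate's sample wells, on either side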
Target sequence (P21728 whole entry, looked up): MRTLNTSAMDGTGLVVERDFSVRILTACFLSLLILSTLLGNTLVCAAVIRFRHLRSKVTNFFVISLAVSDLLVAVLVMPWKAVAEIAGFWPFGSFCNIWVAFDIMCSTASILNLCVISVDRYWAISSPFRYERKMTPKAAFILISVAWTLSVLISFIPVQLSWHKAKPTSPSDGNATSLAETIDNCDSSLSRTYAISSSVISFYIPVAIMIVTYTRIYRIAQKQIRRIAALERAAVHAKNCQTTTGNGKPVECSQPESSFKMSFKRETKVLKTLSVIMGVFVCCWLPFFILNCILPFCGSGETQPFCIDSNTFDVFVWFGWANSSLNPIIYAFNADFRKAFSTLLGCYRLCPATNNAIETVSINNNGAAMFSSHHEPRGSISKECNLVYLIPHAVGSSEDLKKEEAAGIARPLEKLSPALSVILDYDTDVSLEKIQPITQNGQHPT
M1 antagonist: M1 muscarinic receptor (rat) antagonism | P08482 | CHO-M1 cells, Fluo-4 calcium, ACh EC80 antagonist mode; stronger effect = lower value | B-score at 10 µM | 3.4% of 64,000 active | AID 628;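 active = calcium fluorescence response, raw or row-and-column corrected B-score, differing from the plate sample mean either way at a set confidence level, mostly lower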
M1 ag: activates the M1 muscarinic receptor; B-score at 10 µM; CHO-M1 cells, Fluo-4 calcium fluorescence, agonist mode; stronger effect = higher value; 3% of 64,000 active;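 active = fluorescence rise, raw or as B-score row- and column-corrected plate score, outside the 99.7% band of its plate's samples, either direction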
WNV protease inh: WNV NS2B-NS3 proteinase inhibition | AID 577 | z-score (concentration not given with the values) | WNV NS2B-NS3 protease, fluorogenic substrate Ex360/Em465; stronger effect = lower value | 0.18% of 65,000 active | P06935; in the data active = z-score below about -3
D1 mod confirm: confirmation of human D1 dopamine receptor allosteric modulators | luminescence at 10 µM | 88% of 2,200 active | shares compounds with D1 mod | AID 642 | HEK293 D1 CRE-luciferase, dopamine EC30 potentiation; stronger effect = higher value;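 active = luminescence in either of two replicates above the same-plate mean plus 3 SD of the low-dose dopamine control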
D1 ag no DA: D1 (human) signaling in absence of dopamine. shares compounds with D1 mod. HEK293 D1 CRE-luciferase, luminescence, no dopamine; stronger effect = higher value. luminescence at 10 µM. 0.8% of 1,900 active. AID 646; in the data active = luminescence above about 3900
Isoprot counter: counter-screen for D1 modulators: isoproterenol response in HEK293 cells; calls only at 10 µM; shares compounds with D1 mod; 63% of 2,200 active; AID 647; HEK293 D1 CRE-luciferase, isoproterenol EC30 counter-screen;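 active = luminescence in either replicate above plate mean of wells with a partly effective reference agonist dose plus 3 SD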;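 also: isoproterenol raises cAMP through native beta-adrenoceptor Gs so signal bypasses D1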
* = called active by the depositor; i = inactive; ? = inconclusive; · = no result given; + = active, no number.

SMILES	Htt clearance	D1 mod	M1 antagonist	M1 ag	WNV protease inh	D1 mod confirm	D1 ag no DA	Isoprot counter
CCn1cc(C(=O)NCc2ccco2)c(=O)c2cc(S(=O)(=O)N3CCCCCC3)ccc21	·	0.78	0.61	0.51	0.2	·	·	·
COc1ccc(C(C(O)C(=O)c2c[nH]c3ccccc23)N2CCN(c3ccc(OC)cc3)CC2)cc1 (stereo not given)	·	-0.15	1.1	-2.3	-0.66	·	·	·
CCOC(=O)c1cc(CN2CCOCC2)oc1-c1ccccc1	·	4*	-0.29	0.29	1.1	12300*	1700	+
CC1CN(c2ncnc3c2oc2ccccc23)CC(C)O1 (stereo not given)	-4	5.6*	-0.16	-1.3	-0.09	12424*	1820	+
Cc1cc(=O)c2n(Cc3ccc(Cl)cc3)nc[n+]2[nH]1	·	4.7*	0.82	-0.01	1.1	8876*	1700	i
COC(=O)c1ccc(CSc2nc3scc(-c4cccs4)c3c(=O)[nH]2)o1	1	1.1	-0.033	-0.16	-0.68	·	·	·
NC(=O)c1cc2ccc(O)cc2oc1=Nc1ccccc1	·	5.1*	0.65	0.76	-0.002	5036	1960	i
Cc1csc2nc(CNC(=O)C3CCCCC3)cn12	·	3*	0.92	0.46	1.6	7124	1524	i
COc1ccc(C2CC(=O)Nc3ccccc3S2(=O)=O)cc1OC (stereo not given)	·	2.9*	-0.0081	-0.99	-1.2	9916*	1608	i
CCN1CCN(C(=O)c2nn(-c3ccc(C)cc3)c(=O)c3c2c2ccccc2n3C)CC1	·	4.8*	-1.5	0.77	-0.43	5812	·	i
CCn1nc(C(=O)NC2=NCCS2)c2ccccc2c1=O	-228	2.9*	-0.16	-1	2.7	9356*	1640	i
c1ccc(-n2ncc3c2ncn2nnnc32)cc1	19	0.39	-0.075	0.11	-0.4	·	·	·
O=C(CCCCn1c(=O)c2ccccc2n(CC(=O)NC2CCCC2)c1=O)NC1CCCC1	·	4.4*	0.3	0.29	-0.85	4732	1368	i
CC(=O)c1cnc2nc(C(F)(F)F)nn2c1C	-60	0	-0.87	-0.88	-0.73	·	·	·
CCOc1ccc(/C(O)=C2/C(=O)C(=O)N(CCCn3ccnc3)C2c2cccs2)cc1Cl (stereo not given)	-19	0.26	1.7	-0.051	0.95	·	·	·
CCOC(=O)c1ccccc1NC(=O)c1ccccc1SC	·	-0.046	0.06	0.82	1.6	·	·	·
COc1ccc(-c2cc(C(=O)N(C)Cc3ccccc3)no2)cc1OC	·	17*	-0.3	0.91	0.34	18128*	·	+
CCOC(=O)Cn1c2ccccc2c2nc3ccccc3nc21	34	4.8*	-0.24	0.0065	0.02	14192*	1640	i
COc1nc(Nc2ccc(O)cc2)nc(OC(C(F)(F)F)C(F)(F)F)n1	·	6.2*	·	·	-0.33	13552*	·	+
CCN(CC)C(=O)C1CCCN(C/C(C)=C/c2ccccc2)C1 (stereo not given)	-81	-0.019	0.04	0.62	1.9	·	·	·
CCCCn1c(=NC(=O)c2ccco2)c(C(=O)OCC)cc2c(=O)n3ccccc3nc21	-18	5.6*	-1.1	-0.029	0.74	9240*	1496	i
Cn1cnnc1SCc1cccc(Br)c1	-50	·	·	·	·	·	·	·
COc1cccc(/C=N/n2c(C)c3c(C)nnc(C)c3c2C)c1O	·	-1.2	-0.24	0.17	0.17	·	·	·
CCOC(=O)C1=C(NC(=O)c2ccc(Br)o2)Nc2ccccc2N=C1	4	19*	0.51	-0.24	-0.38	24204*	1580	+
CCOc1cc(-c2nnc(-c3ccco3)o2)cc(OCC)c1OCC	·	3	-0.49	3.3	-0.19	·	·	·
SMILES	Htt clearance	D1 mod	M1 antagonist	M1 ag	WNV protease inh	D1 mod confirm	D1 ag no DA	Isoprot counter
CN(C)/C=C1\C(=O)c2ccc(N(C)C)nc2CC1c1ccccc1 (stereo not given)	·	2.3	-0.34	-0.79	0.09	·	·	·
COc1ccc(S(=O)(=O)N2CC3C4C=CC(C4)C3C2)cc1 (stereo not given)	4	·	0.91	-0.32	1.4	·	·	·
COC(=O)CSc1nnc(-c2ccco2)n1-c1ccc(C)cc1	16	15*	0.48	-0.28	0.36	17312*	1612	+
O=C(NCCCN1CCCC1)c1cccc(N2CCCC2=O)c1	8	·	-0.39	-0.13	1.1	·	·	·
Cc1nc2ccc(CCO)cc2s1	·	6.4*	-0.11	0.39	-0.09	7448*	1588	i
CCOC(=O)c1c(NC(=O)c2cccs2)sc(C)c1CC	-16	3.8*	·	·	0.43	10804*	1624	i
CN1CCN(C2=C(Cl)C(=O)N(c3cccc(Cl)c3)C2=O)CC1	·	-0.21	-0.73	-1.2	-1.1	·	·	·
CC(C)(C)S(=O)(=O)c1ccccc1C(=O)O	-3	·	1.5	-0.88	-0.46	·	·	·
COC(=O)c1sc2ccccc2c1C(=O)OC	-10	10*	-0.2	0.014	-0.26	9140*	1712	i
CCOc1ccc(C2CC(c3cccc(OC)c3)Nc3ncnn32)cc1 (stereo not given)	·	-1.3	0.0072	-0.069	-0.61	·	·	·
CCOC(=O)C1CCN(S(=O)(=O)c2c(C)n(C)c(=O)n(C)c2=O)CC1	19	-0.86	-0.033	1	-0.6	·	·	·
c1ccc(-n2ncc3c(N4CCN(CCOc5cccc6ccccc56)CC4)ncnc32)cc1	6	·	·	·	·	·	·	·
Clc1ccc(-c2nn3c(-c4ccccn4)nnc3s2)c(Cl)c1	·	1.3	0.12	1.9	-0.11	·	·	·
CN(C)CCNC(=O)c1ccc(CS(=O)(=O)c2ccc(Br)cc2)o1	·	-0.086	0.48	0.34	0.45	·	·	·
COCCCNC(=O)CN(Cc1ccc(Cl)cc1)S(C)(=O)=O	16	9.2*	-0.12	0.62	0.06	5504	1488	i
COc1ccc(Cl)cc1C(=O)CSc1nnnn1C1CCCC1	30	2.8*	-1.2	-0.16	-0.85	6668*	1592	i
OC(c1ccccc1)(c1ccc(F)cc1)C(c1ccccc1)N1CCOCC1 (stereo not given)	6	·	·	·	·	·	·	·
CCCCn1c(=O)[nH]c(=O)c2c1nc(COC(=O)c1c(C)noc1C)n2CCC	67	6.2*	0.0083	0.46	2.7	14616*	1628	+
Nc1nc(-c2cccs2)c(NC(=O)c2ccccc2)s1	·	6*	-0.44	-0.049	-0.99	14100*	1740	+
Cc1ccc(Nc2nc(N)nc(CN3CCN(C(=O)c4ccco4)CC3)n2)cc1Cl	-13	5.4*	0.069	2	-0.59	12072*	1624	+
CCOC(=O)c1c(N)c(C#N)cn1-c1ccccc1	31	20*	-0.82	0.51	-0.49	19404*	1788	+
